# Legend:
# Conditions in all cases: concentration: 1 μM, replicates: in singlicate; n = 1
# CAMK2D = test system: CAMK2D
# CAMK2G = test system: CAMK2G
# CAMK4 = test system: CAMK4
# CAMKK1 = test system: CAMKK1
# CAMKK2 = test system: CAMKK2
# CASK = test system: CASK
# CDC2L1 = test system: T1, CDC2L1
# T1 construct: gene CDK11B
# CDC2L2 = test system: CDC2L2
# CDC2L5 = test system: T2, CDC2L5
# T2 construct: gene CDK13
# CDK11 = test system: T3, CDK11
# T3 construct: gene CDK19
# CDK2 = test system: CDK2
# CDK3 = test system: CDK3
# CDK4-cyclinD1 = test system: CDK4-cyclinD1
# CDK4-cyclinD3 = test system: CDK4-cyclinD3
# CDK4 = test system: CDK4
# CDK5 = test system: CDK5
# CDK7 = test system: CDK7
# CDK8 = test system: CDK8
# CDK9 = test system: CDK9
# CDKL1 = test system: CDKL1
# 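Note: KINOMEscan kinase panel screen.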
Compound,%Inh (CAMK2D),%Inh (CAMK2G),%Inh (CAMK4),%Inh (CAMKK1),%Inh (CAMKK2),%Inh (CASK),%Inh (CDC2L1),%Inh (CDC2L2),%Inh (CDC2L5),%Inh (CDK11),%Inh (CDK2),%Inh (CDK3),%Inh (CDK4-cyclinD1),%Inh (CDK4-cyclinD3),%Inh (CDK4),%Inh (CDK5),%Inh (CDK7),%Inh (CDK8),%Inh (CDK9),%Inh (CDKL1)
Cn1cc(-c2ccc3c(c2)CCN3C(=O)Cc2cccc(C(F)(F)F)c2)c2c(N)ncnc21 [GSK2606414],0%,5%,0%,7%,0%,75%,0%,0%,0%,37%,0%,0%,0%,0%,6%,0%,0%,34%,0%,0%
N#Cc1ccc(Oc2ccc(Nc3ncnc4cc[nH]c34)cc2Cl)cc1,13%,10%,3%,6%,11%,0%,14%,10%,0%,3%,6%,2%,11%,6%,0%,0%,27%,13%,17%,27%
Cl.O=S(=O)(c1cccc(F)c1)c1ccc(Nc2ncnc3cc(Br)sc23)cc1Cl [GSK306886],9%,0%,0%,0%,20%,47%,3%,20%,0%,0%,6%,44%,0%,7%,17%,0%,0%,0%,6%,19%
COC(=O)c1cccc(NC(=O)NCCNc2ccnc(Nc3ccc(F)cc3)n2)c1 [GSK1379883],0%,17%,0%,11%,6%,0%,0%,20%,0%,16%,0%,2%,0%,0%,34%,0%,0%,8%,0%,3%
Cl.c1ccc(Cn2ccc3cc(Nc4ncnc5ccccc45)ccc32)cc1 [GW275568],24%,27%,0%,16%,29%,17%,23%,28%,0%,19%,1%,16%,0%,16%,31%,0%,13%,5%,27%,18%

# Source: paper PMC5540273 (PLoS ONE, 2017)
